Only some compounds are listed: those with a hit (about 9.2% of all), similar ones and a draw of the others.
SMN2 splice up: qHTS Assay for Enhancers of SMN2 Splice Variant Expression. AID 1458, 2008. HEK293 SMN2-luciferase splicing reporter, luminescence, 30-36 h. 210,000 tested, 2.8% active. Potency, µM (highest dose often 46.1 µM), for inactives: at the top dose activity change, positive = activation, usual class: activators; also: % of control where 0% means no effect; nearly all actives have a fitted effect of over 55% in size
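HEK293 cells carry an SMN2 […]–luciferase reporter in which exon 7 inclusion puts luciferase in frame. Cells were plated 10-12 h before compound addition, then incubated 30-36 h at 37C. ONE-Glo luminescence was read; sodium butyrate at 4.5 mM final served as control.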
Rab9 prom act: qHTS Assay for Rab9 Promoter Activators | Huh7 Rab9 promoter-luciferase reporter, luminescence, 24 h | Potency, µM (series often up to 9.22 µM), inactives show top-dose activation, negative = inhibition, hits mostly activators | 320,000 tested, 2.8% active | AID 485297, 2010; also: % of control where 0% means no effect; nearly all actives have a fitted effect of over 60% in size
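Quantitative HTS format; Huh7 Rab9-luciferase reporter cells (1500/well) receive compound 2 h post-plating, incubate 24 h at 37 °C, then get luciferase reagent for 10 min before luminescence reading.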
NPC1 promoter act: qHTS Assay for NPC1 Promoter Activators | AID 485313, 2010 | Huh7 NPC1 promoter luciferase reporter, 24 h | Potency, µM (doses to about 9.22 µM), without a hit: top-dose activation, usual class: activators | 320,000 tested, 2.4% active; also: % of control where 0% means no effect; nearly all actives have a fitted effect of over 60% in size
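Stably transfected Huh7 (NPC1 promoter→luciferase), 1500 cells/well in Opti-MEM + 10% FBS, 2 h settle, then compound 24 h at 37 °C. Luminescence after 10 min with Amplite reagent.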
ELG1 genotox: qHTS screen for small molecules that induce genotoxicity in human embryonic kidney (HEK293T) cells expressing luciferase-tagged ELG1; HEK293T ELG1-luciferase reporter, luminescence, 16 h; Potency, µM (highest dose often 46 µM), for inactives: top-dose activity change, positive = activation, hits mostly activators; 330,000 tested, 1.3% active; AID 504466, 2011; also: % of control where 0% means no effect; nearly all actives have a fitted effect of over 60% in size
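Genotoxicity was scored as increased ELG1-luciferase reporter signal, measured by ONE-Glo luminescence (30 min, room temperature). Compound or vehicle exposure of the HEK293T reporter cells lasted 16 hr at 37°C.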
ELG1 DNA repair: qHTS screen for small molecules that inhibit ELG1-dependent DNA repair in human embryonic kidney (HEK293T) cells expressing luciferase-tagged ELG1; HEK293T ELG1-luciferase reporter, luminescence, 16 h; DNA damage induced by 5-fluorouridine; Potency, µM (top dose mostly 46.1 µM), for the others: at the top dose activity change, negative = inhibition, actives largely listed as inhibitors; 330,000 tested, 2.3% active; AID 504467, 2011; also: % is scaled to controls: 0 for no effect and ±100 for the full control effect; nearly all actives have a fitted effect of over 55% in size
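Step one: seed 2,000 cells per well. Step two: pin-transfer compound or DMSO alongside 5-fluorouridine. Step three: incubate 16 hr, 37 °C, 5% CO2. Step four: add ONE-Glo, wait 30 min, read luminescence.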
FLuc counter: qHTS profiling assay for firefly luciferase inhibitor/activator using purifed enzyme and Km concentrations of substrates (counterscreen for miR-21 project); Luciferin 4-monooxygenase (Photinus pyralis), P08659; purified FLuc, Km substrates, luminescence inhibition; Potency, µM (doses to about 57.5 µM), inactives show top-dose activity change, negative = inhibition, hits mostly inhibitors; 360,000 tested, 6.9% active;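 also: plate controls were vehicle for no effect and reference inhibitor for full effect; nearly all actives have a fitted effect of over 55% in size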
Target sequence (P08659 whole entry, looked up): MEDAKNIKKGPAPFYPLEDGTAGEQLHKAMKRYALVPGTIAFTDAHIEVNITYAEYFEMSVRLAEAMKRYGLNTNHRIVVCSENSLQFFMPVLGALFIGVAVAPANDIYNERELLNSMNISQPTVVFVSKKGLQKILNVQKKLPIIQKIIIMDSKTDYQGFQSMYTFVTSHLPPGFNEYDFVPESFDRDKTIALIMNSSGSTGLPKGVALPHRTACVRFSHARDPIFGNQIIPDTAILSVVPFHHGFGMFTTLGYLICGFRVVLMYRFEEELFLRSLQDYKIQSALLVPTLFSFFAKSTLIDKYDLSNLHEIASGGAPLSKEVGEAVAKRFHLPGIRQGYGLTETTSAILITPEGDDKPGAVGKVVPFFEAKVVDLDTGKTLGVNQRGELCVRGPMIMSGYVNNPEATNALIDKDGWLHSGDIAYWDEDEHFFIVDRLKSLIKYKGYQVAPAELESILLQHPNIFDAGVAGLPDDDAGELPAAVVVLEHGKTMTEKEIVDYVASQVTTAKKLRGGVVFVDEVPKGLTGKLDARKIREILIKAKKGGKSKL
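Purified P. pyralis luciferase, 10 nM final, with Km-level 10 uM D-luciferin and 10 uM ATP in 50 mM Tris acetate pH 7.5, 10 mM Mg acetate, 0.01% Tween-20, 0.05% BSA; 6-point qHTS titration about 60 µM downward; luminescence read.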
The depositor's hits bear a star; ? = inconclusive; · = not tested or not shown; [ ] = another dose, or the depositor's remark. Calls follow the shape of the dose curve; as a rule, active = well fitted curve in the direction sought with a large enough effect; inconclusive = small, poorly fitted or top-dose-only effect, or another doubt; inactive = no such curve, though single readings can be large; an effect the other way counts as inactive or inconclusive. Potency is read from the fitted curve at half-maximal effect.

SMILES	SMN2 splice up	Rab9 prom act	NPC1 promoter act	ELG1 genotox	ELG1 DNA repair	FLuc counter
COc1ccc([N+](=O)[O-])cc1Nc1ncnc2ccccc12	-25%	-1%	-7%	-1%	0%	9%
O=C1c2ccccc2C(=O)N1Cc1cc(-c2ccccc2)no1	-77%	-7%	0%	-1%	7%	-12%
CS(=O)(=O)N(Cc1ccc(Cl)cc1)c1ccc(C(=O)NCCSc2ccccn2)cc1	-3%[1.84 µM]	4%	1%	-5%	?	2%
CCOc1ccc2c(c1)S/C(=C\c1cccs1)C(=O)N2	·	?	?	?	?	9.5µM*
C/C(=N\OC(=O)c1ccc(Cl)cc1)c1sc(-c2ccccc2)nc1C	?	4µM*	4µM*	?	?	4%
CC(=O)N1CCC2(CC1)CCN(c1cccc(-c3ccccc3)c1)CC2	-47%	·	·	·	·	·
Nc1ccc2nc(N3CCOCC3)sc2c1	16µM*	2µM*	?	?	?	?
O=C(CC(=O)N/N=C/c1ccc(F)cc1)N/N=C/c1ccc(F)cc1	·	2%	1%	-4%	-9%	15µM*
CCOC(=O)C(C(C)=O)c1c(Br)c(O)c(O)c2c(C(=O)c3ccc(C)cc3)coc12 (centres undefined)	-4%	-14%	-25%	7%	4.6µM*	19µM*
CC(C)(C)C(=O)CSc1ncnc2c1cnn2-c1ccccc1	·	0.63µM*	0.71µM*	?	?	1.2µM*
COc1ccc(C(=O)Nc2ccccc2N2CCN(C(=O)c3ccccc3)CC2)cc1Br	·	7%	-3%	-21%	21µM*	-4%
COc1cccc(/C=N/n2cnc3ccccc32)c1OC	?	2.2µM*	2.5µM*	2.6µM*	?	4.8µM*
COc1ccc(-c2csc(N)n2)cc1	14µM*	?	?	?	?	15µM*
CC(=O)c1c(C)[nH]c(C2=NNC(=NC(C)(C)C)SC2)c1C	13µM*	1.6µM*	1.8µM*	15µM*	?	24µM*
CCC1(c2ccccc2)ON(c2c(Br)cccc2Br)C1=O (centres undefined)	·	-3%	-10%	-2%	?	2%
Cc1ccc(C(=O)NC(=S)NCC2CCCO2)cc1 (centres undefined)	14µM*	?	2.8µM*	?	?	17µM*
COc1cccc(C=Nc2cccc3c(=O)[nH][nH]c(=O)c23)c1O	9%	0%	-3%	?	?	0.6µM*
COc1ccc2c(c1)/C(=N/OC(=O)c1cccs1)CCC2	-28%	-1%	0%	14%	?	27µM*
O=C(c1ccco1)N1CCN(C(=O)c2cc(-c3ccccn3)nc3ccc(Cl)cc23)CC1	-1%	-9%	-3%	-12%	10µM*	19µM*
O=C(O)c1ccccc1NS(=O)(=O)c1cccc(-n2sc3ccccc3c2=O)c1	·	0%	1%	-8%	15%	11µM*
COc1ccccc1-c1cc(C(=O)N2CCc3ccccc3C2)c2ccccc2n1	-24%	0%	-5%	-6%	13µM*	0%
Cc1cc(N)n2nc(-c3ccccc3)c(-c3ccccc3)c2n1	·	0%	-5%	5%	?	-11%
Cc1cc(C)cc(N(CCC#N)C(=O)COC(=O)c2nc3nc(C)cc(C)n3n2)c1	·	-1%	-3%	-1%	-2%	-2%
CSCC[C@H](NS(=O)(=O)c1ccc(C)cc1)C(=O)N1CCC(C(=O)N[C@H](C(=O)O)c2ccccc2)CC1	·	9%	0%	-4%	2%	2%
O=C(CSc1nccn1Cc1ccco1)Nc1cccc(F)c1	·	26%	17%	9%	11%	-4%
SMILES	SMN2 splice up	Rab9 prom act	NPC1 promoter act	ELG1 genotox	ELG1 DNA repair	FLuc counter
COc1cccc(NC(=O)Cn2c(=O)n(-c3ccccc3)c(=O)c3c2c2cc(OC)ccc2n3C)c1	·	·	·	·	·	-3%
COc1ccccc1N1CCN(C(=O)CSc2n[nH]c(-c3ccccc3)n2)CC1	·	·	·	·	·	-10%
Cc1ccc(-c2nc(CCNC(=O)c3ccc(C)c(C)c3)cs2)cc1	·	·	·	·	·	24µM*
COc1ccc(C(=O)Nc2ccc3c(c2)nc(CCNC(C)=O)n3C)cc1	?	?	2.8µM*	18µM*	?	12µM*
COc1ccc(-n2ncc3c(NCC(C)C)ncnc32)cc1	2µM*	0.35µM*	0.4µM*	?	?	1.1µM*
COc1ccc(CC(=S)NCCc2ccccc2)cc1	·	4%	-1%	2%	15%	?
O=C(Nc1ccccc1-c1nc2ccccc2s1)c1ccc(F)cc1	-18%	·	·	·	·	-1%
c1ccc(-c2nc3ccccc3nc2-c2ccccn2)nc1	39%	0%	2%	0%	6%	-6%
C(=N/Nc1ccccn1)/c1cccnc1	1%[9.22 µM]	·	·	·	·	·
COc1cccc(NC(=O)c2ncc(Cl)c(Cl)c2Cl)c1	26%	4%	13%	-3%	?	5.4µM*
COc1cccc(Nc2ncnc3c2cnn3-c2cccc(C)c2)c1	-9%	?	?	5%	15%	17µM*
Cc1cc(C)c2oc(-c3cccc(NC(=O)c4ccco4)c3)nc2c1	5%	·	·	·	·	2.7µM*
CCN1CCN(Cc2ccc3c(c2)Cc2ccccc2-3)CC1	-15%	2%	0%	-14%	-24%	-5%
Cn1c(=O)[nH]c(=O)c2[nH]cnc21	-2%	·	·	·	·	·
CCOCc1c(C(=O)Nc2ccc3nc(N4CCOCC4)sc3c2)oc2ccccc12	·	3%	0%	-13%	12µM*	·
Oc1ccc(N=C/C=C/c2cccc(Br)c2)cc1-c1nc2ccccc2s1	76%	?	?	?	?	6µM*
CN(C)S(=O)(=O)c1ccc(C(=O)Nc2nnc(SCC(=O)NCC3CCCO3)s2)cc1 (centres undefined)	·	2%	2%	5%	-1%	-1%
O=C(CSc1nnc(-c2ccccc2O)o1)N1CCc2ccccc2C1	-47%	27%	-2%	0%	-29%	-17%
C=CCn1c(NCc2ccc3c(c2)OCO3)nc2ccccc21	-3%	24%	14%	30%	?	15µM*

Screening results as filed in PubChem.
